Test results: PubChem BioAssay
Active and inactive are the calls of the source.

Key:
[1] = small molecules captured by biotinylated probe aFSTL3 – biochemical, small-molecule microarray, fluorescence 635/667, stem cell growth factor project, primary screen (AID 1064); settings: higher = more signal;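 further: measures binding of the biotinylated anti-FSTL3 antibody to printed compounds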
[2] = binders from COS7 lysate, DM2A8 probe, primary screen, torsin A project, cell lysate, small-molecule microarray, fluorescence 635/667 (AID 1065); settings: higher = more signal, COS7 lysate expressing mutant human TOR1A
[3] = small molecules captured by biotinylated probe aFGF2 – biochemical, small-molecule microarray, fluorescence 635/667, stem cell growth factor project, primary screen (AID 1067); settings: higher = more signal;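 further: measures binding of biotinylated aFGF2 protein to printed compounds on slides; z-score merges feature fluorescence and signal-to-noise across triplicate slides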
[4] = small molecules captured by biotinylated probe aFGF10 – biochemical, small-molecule microarray, fluorescence 635/667, stem cell growth factor project, primary screen (AID 1071); settings: higher = more signal;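 further: score merges 667 nm spot intensity and signal to noise from triplicate slides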
[5] = molecular target: Neurogenic locus notch homolog protein 2 (Homo sapiens) (UniProt Q04721); experiment: small molecules binding Notch2 protein – biochemical, small-molecule microarray, 635 nm fluorescence, stem cell growth factors, primary screen (AID 1073); settings: higher = more signal
[6] = molecular target: Pro-neuregulin-1, membrane-bound isoform (Homo sapiens) (UniProt Q02297); experiment: small molecules binding neuregulin-1 protein – biochemical, small-molecule microarray, fluorescence 635/667, psychiatric disease protein project, primary screen (AID 1075); settings: NRG1 binding, 635 nm fluorescence, higher = more signal;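 further: score combines 667 nm spot fluorescence with signal to noise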
Pro-neuregulin-1, membrane-bound isoform (Homo sapiens), sequence (Q02297 whole entry, looked up, the tested form may be a part, canonical isoform): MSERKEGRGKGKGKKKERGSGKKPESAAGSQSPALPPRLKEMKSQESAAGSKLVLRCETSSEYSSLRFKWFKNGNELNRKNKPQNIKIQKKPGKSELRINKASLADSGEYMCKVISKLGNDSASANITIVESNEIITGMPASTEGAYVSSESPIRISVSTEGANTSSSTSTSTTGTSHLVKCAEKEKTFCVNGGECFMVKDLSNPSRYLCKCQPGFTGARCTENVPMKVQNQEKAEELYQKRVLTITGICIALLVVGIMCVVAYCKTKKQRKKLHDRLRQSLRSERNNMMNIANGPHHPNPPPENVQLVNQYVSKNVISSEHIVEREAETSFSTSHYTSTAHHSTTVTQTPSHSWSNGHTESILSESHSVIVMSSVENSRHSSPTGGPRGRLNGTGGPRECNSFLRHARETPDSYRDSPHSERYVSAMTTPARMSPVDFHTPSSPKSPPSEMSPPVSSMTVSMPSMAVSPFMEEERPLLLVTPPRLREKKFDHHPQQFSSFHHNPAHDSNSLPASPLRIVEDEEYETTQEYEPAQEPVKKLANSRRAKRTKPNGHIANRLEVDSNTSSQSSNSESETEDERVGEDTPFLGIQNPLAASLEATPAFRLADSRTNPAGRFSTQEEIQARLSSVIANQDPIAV

[7] = test system: Neuregulin-1 EGF-like domain; experiment: small molecules binding NRG1 EGF domain – biochemical, small-molecule microarray, 635 nm fluorescence, primary screen (AID 1081); settings: higher = more signal;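 further: binding of the protein to compounds printed on small-molecule microarray slides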
[8] = FRG1 expression reporter modulators in myotubes – cell-based, C2C12 myotubes, firefly/Renilla luciferase, luminescence, FRG1 inhibition for FSHD, primary screen (AID 1084); settings: FRG1 promoter luciferase, higher = more signal, called active from +8 up or from −8 down
[9] = small molecules captured by biotinylated probe aFST – biochemical, small-molecule microarray, fluorescence 635/667, stem cell growth factor project, primary screen (AID 1086); settings: higher = more signal;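 further: score merges 667 nm fluorescence with signal-to-noise of each printed compound spot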
[10] = binders of probe aHhip on microarray, primary screen, stem cell growth factor project, biochemical, small-molecule microarray, fluorescence 635/667 (AID 1087); settings: higher = more signal;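 further: score merges spot fluorescence at 667nm with spot signal to noise ratio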
[11] = test system: PRMT1 (protein arginine N-methyltransferase 1); experiment: small molecules binding arginine methyltransferase PRMT1 – biochemical, small-molecule microarray, 635 nm fluorescence, primary screen (AID 1088); settings: higher = more signal;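 further: binding of Prmt1 protein to compounds spotted on small-molecule microarray slides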
[12] = growth effects on S. cerevisiae YJM789 – YJM789 clinical isolate, OD600, 24 h, basal, primary screen (AID 1089); settings: higher = more signal, called active from +8 up or from −8 down;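 further: growth of clinical yeast isolate S. cerevisiae YJM 789 seeded 1000 cells per well; test concentration not given here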
[13] = S. pombe growth modifiers, basal conditions – strain 972, OD600, 24 h, no modulator, primary screen (AID 1090);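 further: basal condition with compound alone and no growth modifier present; test concentration not given here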; settings: S. pombe 972 growth, higher = more signal, called active from +8 up or from −8 down
[14] = budding yeast growth modifiers under rapamycin – strain BY4716, OD600, 96 h, primary screen (AID 1091); further: test concentration not given here; settings: S. cerevisiae BY4716 + rapamycin, higher = more signal, called active from +8 up or from −8 down
[15] = molecular target: Torsin-1A-interacting protein 2 (Homo sapiens) (UniProt Q8NFQ8); experiment: small molecules binding lysate-expressed LULL1 – cell lysate, human LULL1 lysate, 635/667 nm fluorescence, primary screen (AID 1092); settings: small-molecule microarray, hLULL1 lysate binding, 635 nm fluorescence; higher = more signal;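 further: probe is lysate of COS7 cells overexpressing human LULL1; score merges per-feature 667 nm fluorescence with signal-to-noise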
Torsin-1A-interacting protein 2 (Homo sapiens), sequence (Q8NFQ8 whole entry, looked up): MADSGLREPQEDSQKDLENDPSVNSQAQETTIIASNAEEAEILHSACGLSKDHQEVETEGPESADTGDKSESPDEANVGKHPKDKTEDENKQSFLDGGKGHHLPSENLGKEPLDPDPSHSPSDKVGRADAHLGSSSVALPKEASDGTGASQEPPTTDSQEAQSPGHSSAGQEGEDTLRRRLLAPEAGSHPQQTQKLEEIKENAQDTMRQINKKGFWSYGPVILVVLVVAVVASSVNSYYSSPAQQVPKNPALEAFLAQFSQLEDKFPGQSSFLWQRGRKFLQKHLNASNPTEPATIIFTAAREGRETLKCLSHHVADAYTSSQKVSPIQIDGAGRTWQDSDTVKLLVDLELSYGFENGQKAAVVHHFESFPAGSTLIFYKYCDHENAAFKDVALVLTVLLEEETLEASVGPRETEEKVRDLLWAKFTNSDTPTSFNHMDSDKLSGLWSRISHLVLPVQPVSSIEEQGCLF

[16] = optical density change of DRC41 E. coli – strain DRC41, OD650, 24 h, E. coli filamentation project, primary screen (AID 1093);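 further: MC1000 strain lacking acrAB efflux and sulA so SOS filamentation is blocked; test concentration not given here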; settings: E. coli DRC41 growth, higher = more signal, called active from +8 up or from −8 down
[17] = probe aLefty2 binding to arrayed compounds – biochemical, biotinylated probe, 635/667 nm fluorescence, primary screen (AID 1094); settings: small-molecule microarray, higher = more signal;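 further: score merges spot fluorescence near 667 nm with spot signal-to-noise ratio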
[18] = test system: Noggin (protein binding on small-molecule microarray); experiment: small molecules binding Noggin protein – biochemical, 635/667 nm fluorescence, primary screen (AID 1095); settings: 635 nm fluorescence, higher = more signal;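 further: score merges 667 nm feature fluorescence with signal to noise over triplicate slides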
[19] = molecular target: Neurogenic locus notch homolog protein 3 (Homo sapiens) (UniProt Q9UM47); experiment: small molecules binding NOTCH3 protein – biochemical, 635/667 nm fluorescence, primary screen (AID 1096); settings: small-molecule microarray, 635 nm fluorescence, higher = more signal
Neurogenic locus notch homolog protein 3 (Homo sapiens), sequence (Q9UM47 whole entry, looked up): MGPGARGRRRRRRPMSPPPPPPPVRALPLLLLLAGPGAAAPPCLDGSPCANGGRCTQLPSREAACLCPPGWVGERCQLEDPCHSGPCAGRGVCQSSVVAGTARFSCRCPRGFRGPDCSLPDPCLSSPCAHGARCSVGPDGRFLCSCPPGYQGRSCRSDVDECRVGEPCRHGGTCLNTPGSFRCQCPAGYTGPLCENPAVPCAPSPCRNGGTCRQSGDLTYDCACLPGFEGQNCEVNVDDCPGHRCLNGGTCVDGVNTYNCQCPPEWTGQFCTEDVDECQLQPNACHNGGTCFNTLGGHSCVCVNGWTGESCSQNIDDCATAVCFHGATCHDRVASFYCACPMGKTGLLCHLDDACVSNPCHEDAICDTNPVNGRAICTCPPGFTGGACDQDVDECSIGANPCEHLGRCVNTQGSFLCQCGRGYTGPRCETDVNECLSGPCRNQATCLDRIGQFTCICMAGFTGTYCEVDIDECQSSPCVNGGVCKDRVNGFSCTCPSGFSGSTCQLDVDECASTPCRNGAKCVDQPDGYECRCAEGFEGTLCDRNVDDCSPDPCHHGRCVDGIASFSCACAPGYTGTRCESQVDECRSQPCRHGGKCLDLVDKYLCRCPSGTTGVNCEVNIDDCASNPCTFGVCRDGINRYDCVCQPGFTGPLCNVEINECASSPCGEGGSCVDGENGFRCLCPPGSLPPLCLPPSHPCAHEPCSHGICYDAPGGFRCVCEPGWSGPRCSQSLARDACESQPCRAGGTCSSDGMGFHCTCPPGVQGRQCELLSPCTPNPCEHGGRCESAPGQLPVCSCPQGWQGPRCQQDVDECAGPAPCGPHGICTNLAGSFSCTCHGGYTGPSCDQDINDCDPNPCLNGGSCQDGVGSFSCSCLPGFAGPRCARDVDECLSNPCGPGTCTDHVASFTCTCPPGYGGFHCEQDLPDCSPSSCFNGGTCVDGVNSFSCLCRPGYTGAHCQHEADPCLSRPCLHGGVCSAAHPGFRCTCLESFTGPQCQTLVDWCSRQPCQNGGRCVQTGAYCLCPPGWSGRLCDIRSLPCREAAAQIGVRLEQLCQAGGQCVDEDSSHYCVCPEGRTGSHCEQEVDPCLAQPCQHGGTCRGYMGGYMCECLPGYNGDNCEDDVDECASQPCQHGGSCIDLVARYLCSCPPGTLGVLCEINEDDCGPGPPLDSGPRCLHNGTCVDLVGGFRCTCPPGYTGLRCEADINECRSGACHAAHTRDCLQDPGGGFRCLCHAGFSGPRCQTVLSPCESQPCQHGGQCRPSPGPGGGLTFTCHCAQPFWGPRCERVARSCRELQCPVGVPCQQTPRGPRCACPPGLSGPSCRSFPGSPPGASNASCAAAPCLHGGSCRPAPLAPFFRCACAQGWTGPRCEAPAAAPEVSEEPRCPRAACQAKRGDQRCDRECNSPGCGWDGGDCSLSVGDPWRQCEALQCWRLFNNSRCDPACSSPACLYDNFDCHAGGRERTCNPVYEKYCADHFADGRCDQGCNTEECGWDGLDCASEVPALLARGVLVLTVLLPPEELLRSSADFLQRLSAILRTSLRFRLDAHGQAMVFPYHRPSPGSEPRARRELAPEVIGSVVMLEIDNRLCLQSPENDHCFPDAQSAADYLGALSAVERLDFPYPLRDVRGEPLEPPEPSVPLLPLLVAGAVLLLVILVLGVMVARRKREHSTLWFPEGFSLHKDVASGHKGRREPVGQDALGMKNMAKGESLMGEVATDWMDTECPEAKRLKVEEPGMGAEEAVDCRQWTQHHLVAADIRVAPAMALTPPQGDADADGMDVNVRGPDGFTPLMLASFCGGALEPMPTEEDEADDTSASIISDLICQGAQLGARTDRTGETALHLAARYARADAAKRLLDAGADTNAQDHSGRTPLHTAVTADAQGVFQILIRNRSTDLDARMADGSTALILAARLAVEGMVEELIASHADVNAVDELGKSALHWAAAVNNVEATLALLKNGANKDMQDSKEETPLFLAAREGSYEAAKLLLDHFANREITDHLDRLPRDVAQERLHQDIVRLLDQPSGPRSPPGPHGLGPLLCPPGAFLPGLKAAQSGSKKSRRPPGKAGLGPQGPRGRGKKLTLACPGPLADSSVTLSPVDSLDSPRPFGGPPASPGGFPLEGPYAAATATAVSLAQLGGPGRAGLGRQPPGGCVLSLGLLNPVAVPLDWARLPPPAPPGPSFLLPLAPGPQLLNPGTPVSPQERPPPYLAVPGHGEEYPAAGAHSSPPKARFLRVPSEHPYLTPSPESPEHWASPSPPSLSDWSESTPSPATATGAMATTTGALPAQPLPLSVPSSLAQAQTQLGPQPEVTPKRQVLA

[20] = probe aEGFR binding to arrayed compounds – biochemical, biotinylated probe, 635/667 nm fluorescence, primary screen (AID 1097); settings: small-molecule microarray, higher = more signal;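 further: probe is a biotinylated anti-EGFR antibody binding compounds printed on slides; score combines fluorescence near 667 nm and signal to noise of each spot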

| SMILES | composite z-score [1] | composite z-score [2] | composite z-score [3] | composite z-score [4] | composite z-score [5] | composite z-score [6] | composite z-score [7] | z-score [8] | composite z-score [9] | composite z-score [10] | composite z-score [11] | z-score [12] | z-score [13] | z-score [14] | composite z-score [15] | z-score [16] | composite z-score [17] | composite z-score [18] | composite z-score [19] | composite z-score [20] |
| --- | --- | --- | --- | --- | --- | --- | --- | --- | --- | --- | --- | --- | --- | --- | --- | --- | --- | --- | --- | --- |
| O=C1NC(=O)C2C1C=CC(C(O)c1ccc3c(c1)OCO3)N2Nc1ccccn1 (stereo not given) | -0.0049 | 0.0415 | 0.271 | 0.204 | 0.994 | 1.91 | 1.16 | -0.653 (inactive) | 0.364 | 0.0274 | 0.227 | -0.976 (inactive) | 1.02 (inactive) | -0.939 (inactive) | 2.78 | -0.541 (inactive) | 0.0787 | 0.233 | 0.552 | -0.0999 |
| COC(=O)[C@H](Cc1ccccc1)N1CC(/C=C/C2CC2)=C[C@@H]1[C@@H](O)Cc1ccccc1 | -0.549 | 0.0784 | -0.0093 | 1.23 | 1.38 | 0.947 | 1.11 | -1.09 (inactive) | 0.707 | 0.177 | 1.46 | 0.107 (inactive) | -3.04 (inactive) | 0.423 (inactive) | 1.66 | 0.559 (inactive) | 0.0166 | 0.685 | 0.9 | 0.009 |
| CC(C)(C)OC(=O)CC[C@@]1(C(=O)O)N=C(c2ccc(OCCCO)cc2)O[C@@H]1c1ccccc1 | 0.308 | -0.648 | -0.0459 | 0.13 | 0.347 | 1.96 | 1.53 | 0.853 (inactive) | 0.398 | 0.24 | 0.618 | 0.586 (inactive) | 1.24 (inactive) | 0.519 (inactive) | 3.55 | 0.0219 (inactive) | 0.021 | -0.423 | 0.183 | -0.0884 |
| CN(C)C(=O)[C@]1(CCC(=O)OC(C)(C)C)N=C(c2ccc(OCCCO)cc2)O[C@@H]1c1ccccc1 | -0.175 | 0.527 | -0.016 | 0.776 | 1.3 | 1.91 | 1.4 | 0.788 (inactive) | 0.268 | -0.0645 | 0.637 | 0.182 (inactive) | -0.993 (inactive) | -0.273 (inactive) | 3.56 | 1.27 (inactive) | 0.0601 | -0.674 | -0.301 | 0.625 |
| CN1C(=O)C2C=CC(C(O)c3c(F)cccc3Cl)N(Nc3ccccc3)C2C1=O (stereo not given) | -0.196 | -0.198 | 0.171 | 0.334 | 1.55 | 1.84 | 1.1 | 0.433 (inactive) | 0.878 | -0.0346 | 1.04 | -0.0908 (inactive) | 1.19 (inactive) | 0.437 (inactive) | 3.44 | -0.757 (inactive) | 0.244 | 0.0319 | 1.07 | 0.0562 |
